Screening data as filed in PubChem.
Hits are enriched below; roughly 3.3% of the tested compounds scored in any of these assays.
IMPase inh: cell-permeable inhibitors of inositol monophosphatase (IMPase) | P97697 | CHO-M1 cells, IP1 accumulation, HTRF TR-FRET ratio | inhibition (IP1 accumulation), % at 46.1 µM | 120,000 tested, under 10 active | AID 901; active = well fitted curve in the direction sought with a large enough effect in the signal ratio, not every such curve was filed as active; inconclusive = small, poorly fitted or top-dose-only effect, or a change in a side signal; inactive = no such curve, though single readings can be large or run the other way; the % refers to the signal ratio;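 note: cells stimulated with carbachol in lithium chloride buffer; plate controls were DMSO basal wells for no effect and reference inhibitor wells for full effect; higher means more IMPase inhibition seen as more IP1 and lower FRET ratio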
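In this qHTS, compounds (final up to 46 uM) act on CHO-M1 cells that are then activated through the M1 receptor with carbachol, in pH 7.4 buffer containing 50 mM LiCl, for 30 min. IP1 accumulation is quantified by the IP-One immunoassay.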
NPSR antag: blocks cAMP signaling of the human neuropeptide S receptor; CHO-NPSR cells, cAMP TR-FRET, antagonist mode; Potency, µM (top dose mostly 38.3 µM), without a hit: at the top dose activity change, negative = inhibition, actives largely listed as inhibitors; 1% of 220,000 active; note: potency is the fitted concentration of half-maximal effect; % is set by controls: 0 for no effect and ±100 for the full control effect; nearly all actives have a fitted effect of over 50% in size
Target sequence (Q6W5P4 whole entry, looked up): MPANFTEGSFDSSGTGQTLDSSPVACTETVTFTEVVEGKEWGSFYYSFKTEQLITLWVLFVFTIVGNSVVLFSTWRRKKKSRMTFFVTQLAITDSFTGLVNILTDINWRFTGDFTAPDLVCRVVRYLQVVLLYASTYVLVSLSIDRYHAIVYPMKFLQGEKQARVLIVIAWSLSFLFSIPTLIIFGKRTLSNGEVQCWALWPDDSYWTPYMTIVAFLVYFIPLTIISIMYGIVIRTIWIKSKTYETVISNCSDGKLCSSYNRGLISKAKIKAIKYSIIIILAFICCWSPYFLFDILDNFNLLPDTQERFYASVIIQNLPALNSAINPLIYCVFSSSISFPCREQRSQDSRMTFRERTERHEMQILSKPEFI
HTT ATP protect: protects HTT-Q103 PC12 cells, measured by ATP. PC12 HTT-Q103 induced, cytoprotection, ATP luminescence, 40 h. AID 1471. Potency, µM (highest dose often 56.4 µM), for the others: cytoprotection (ATP increase), hits mostly activators. 0.14% of 230,000 active; note: potency is the fitted concentration of half-maximal effect; % of control where 0% means no effect; nearly all actives have a fitted effect of over 45% in size
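Compounds added alongside 100 nM tebufenozide, which induces toxic Q103 huntingtin exon 1-GFP in stable PC12 cells; surviving cells quantified by luminescent ATP measurement. Medium: phenol red-free DMEM, 5% equine and 5% calf serum.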
12-hLO inh: blocks human 12-lipoxygenase activity; P18054; AID 1452; 0.12% of 150,000 active; purified 12-hLO, xylenol orange hydroperoxide absorbance; Potency, µM (titrated, usually from 57.1 µM), inactives show at the highest dose activity change, negative = inhibition, usual class: inhibitors; note: potency is the fitted concentration of half-maximal effect; % is set by controls: 0 for no effect and ±100 for the full control effect; nearly all actives have a fitted effect of over 55% in size
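Xylenol orange chromogenic assay: hydroperoxide from 12hLO oxidises Fe(II), giving red-shifted Fe(III)-XO absorbance. Conditions: 150 nM enzyme, 40 uM arachidonic acid, 25 mM Hepes pH 7.0, 0.01% Triton X-100, 30 min, room temperature.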
HTT aggregate: mutant huntingtin aggregation inhibition; PC12 HttQ103-GFP aggregates, Acumen cytometry, 40 h; Potency, µM (top dose mostly 46.1 µM), inactives show at the top dose activity change, negative = inhibition, most hits filed as inhibitors; 1.1% of 220,000 active; AID 1688; note: potency is the fitted concentration of half-maximal effect; % is set by controls: 0 for no effect and ±100 for the full control effect; nearly all actives have a fitted effect of over 60% in size
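Aggregates are detected as GFP objects 1–25 µm with signal 6 STDEV over background in lysates of induced PC12 cells. These carry Huntingtin exon 1 with 103 glutamines fused to GFP under an ecdysone promoter; compounds titrated.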
PNC inhibitor: blocks assembly of the perinucleolar compartment; 3.1% of 140,000 active; PC3M PTB-GFP, PNC prevalence imaging, 16 h; active compounds read low; AID 2417; activity change (PNC), negative = inhibition, % at 10 µM;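 active = readout at or below -70, meaning at least 70% loss of cells showing the perinucleolar compartment, a nuclear body marking cancer cells; inconclusive = readout between -30 and a set limit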;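 note: plate controls were DMSO wells for no effect and camptothecin positive control wells for full effect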
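Compounds are pinned in duplicate onto adhered PC3M cells stably expressing GFP-tagged PTB and incubated 16 h at 37 C. Cells are then fixed, nuclei stained with Hoechst, and PNC-positive cells counted.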
An asterisk follows results filed as active; ? = inconclusive; · = no result shown; [ ] = remark or other dose. Unless noted, calls come from the whole dose curve; as a rule, active = well fitted curve in the direction sought with a large enough effect; inconclusive = small, poorly fitted or top-dose-only effect, or another doubt; inactive = no such curve, though single readings can be large; an effect the other way counts as inactive or inconclusive.

SMILES	IMPase inh	NPSR antag	HTT ATP protect	12-hLO inh	HTT aggregate	PNC inhibitor
COc1ccc(S(=O)(=O)n2nc(OC(C)=O)cc2N)cc1	·	-17.5%	6.5%[10 µM]	·	-3.0%[9.22 µM]	·
Cc1nc2cc(NC(=O)N3CCCCC3)ccc2n1C	-0.3	-2.7%	2.7%[10 µM]	0.0%	9.1%	-118.9*
CC1(C)Cc2c(c(N3CCOCC3)nc3snc(Br)c23)CO1	-3.9	-11.8%[46.1 µM]	?	-2.7%	-15.9%	-84.0*
COc1ccc(OC)c(N/C=C/C(=C(C#N)C#N)N(C)C)c1	·	13.7%	?	·	32.3%	·
Cc1ccc(C)c(OCCn2c(=O)c3c(ncn3C3CCCC3)n(Cc3ccccc3)c2=O)c1	·	-50.5%	-3.3%[10 µM]	-4.6%	-23.2%	-119.3*
COc1cc2c(cc1O)CCC1C2CC[C@@]2(C)C1CC[C@@H]2O (stereo partly drawn)	-3.9	·	-64.0%	-0.8%	·	·
CC1=NN(c2ccc(Cl)cc2)C(=O)C1C(c1cccc(O)c1)c1c(C)[nH]n(-c2ccc(Cl)cc2)c1=O (stereo not drawn)	·	10.6%	33.2%[10 µM]	?	12.6µM*	16.1
CCCOc1ccc(C2NC(=S)NC(c3ccccc3)=C2C(=O)Nc2ccc(C)cc2)cc1OC (stereo not drawn)	-7.8	-4.2%	2.8%[10 µM]	14.1µM*	23.7%	?
Cc1ncc(N=Nc2ccccc2Cl)c(-c2ccccc2)n1	8.1	-26.8%[46.1 µM]	-24.6%	-1.3%	?	28.6
COc1ccc(C2(CNC(=O)/C=C/c3ccco3)CCCC2)cc1OC	5.4	-11.9%[46.1 µM]	11.3%	-14.3%	19.2%	21.4
COc1ccc(NS(=O)(=O)c2cccc(C(=O)N/N=C(\C)c3ccc(-n4ccnc4)cc3)c2)cc1	4.4	-16.1%[46.1 µM]	-2.3%	-7.3%	6.4%	52.2
O=C1C=C(Nc2ccccc2)c2ccccc2C1=O	·	10µM*	-185.7%	·	4.47µM*	·
CC(=O)N1CCN(CC(=O)Nc2cccc(S(=O)(=O)N3CCCCCC3)c2)CC1	·	3.2%	-15.0%	·	-1.1%	·
COc1cc2c(cc1OC)C(CCN)=NCC2	·	·	7.6%[10 µM]	0.5%[11.4 µM]	·	·
O=C1c2cccnc2C(=O)N1Cc1ccccc1	-4.8	11.8%[46.1 µM]	22.0%[10 µM]	-2.0%	-8.7%	58.8
COc1ccc(CCNc2ncnc3sccc23)cc1OC	·	13.8%	13.5%[10 µM]	·	1µM*	·
COc1ccc(C2C(C(=O)N3CCN(c4ccccc4)CC3)c3ccccc3C(=O)N2C)cc1OC (stereo not drawn)	-2.2	-0.8%[46.1 µM]	20.4%[10 µM]	-4.2%	4.8%	34.9
C=CCC1C=C(Cc2ccccc2)CC(CC=C)N1 (stereo not drawn)	·	-1.7%	-9.1%	·	8.9%	·
CCOc1ccc(-c2nnc(N3CCCCC3)c3ccccc23)cc1	10.4	?	-38.1%	1.0%	11.2µM*	24.9
O=C(CSc1ccc2c(c1)OCCO2)NC(=O)NC1CCCC1	7.5	-19.6%[46.1 µM]	5.5%[10 µM]	4.8%	-4.1%	-116.6*
COc1ccc(NS(=O)(=O)c2cccc(C(=O)N/N=C(\C)c3ccncc3)c2)cc1	·	5.1%	·	-4.6%	-13.0%	-91.3*
Cc1ccc2nc(-c3ccc(SCC(=O)Nc4nnc(C)s4)nc3)[nH]c2c1	·	?	-16.7%[10 µM]	5.1%	15.8µM*	62.9
Cc1ccc2cc(CN(Cc3ccc(F)cc3)Cc3nnnn3C3CCCC3)c(=O)[nH]c2c1	10.2	?	-5.5%[1.9 µM]	-10.0%	25.1µM*	?
O=C(/C=C\c1ccco1)Nc1nc(-c2ccccc2)cs1	·	18.5%	-7.5%[10 µM]	-0.4%	4.0%	21.2
COc1ccc(CN2C3CCCC2CC(NC(=O)Nc2ccccc2)C3)cc1 (stereo not drawn)	2.1	10.7%[46.1 µM]	16.9%[10 µM]	-4.4%	-3.1%	118.2
Cc1nnc(N2C(=O)c3cccc4cccc(c34)C2=O)s1	2.9	-11.9%[46.1 µM]	-8.1%[10 µM]	5.2%	7.6%	-111.1*
